Structures are written as SMILES. Screen size: about 360,000 compounds; about 17,000 (4.7%) were called active. Roughly 5% stayed inconclusive and do not appear here. For the sample, actives were picked, then their nearest neighbours and some compounds at random. Values without a mark were called inactive. Cut-off read from the data, not from the text of the source: active = activity change below about -50%; inconclusive = mostly about -30% to -49%; inactive = weaker than that.

The record followed here is PubChem BioAssay AID743279 (National Center for Advancing Translational Sciences (NCATS), 2014).
% is set by controls: 0 for no effect and ±100 for the full control effect.

The assay in a line: qHTS for Inhibitors of Inflammasome Signaling: IL-1-beta AlphaLISA Primary Screen. The following applies: THP-1 LPS/ATP IL-1B secretion, 16 h; at 57.5 µM, stronger effect = lower value. In outline:
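THP-1 cells pretreated 1 hr with compounds (up to 57.5 uM final), then stimulated with LPS (250 ng/mL final) plus ATP (1.25 mM final); secreted IL-1B measured by AlphaLISA after 16 hr, decreased signal indicating inhibition.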
In general terms: qHTS replaces the single test concentration by a dilution series.
In the case of `Cc1csc(NC(=S)Nc2cccc(Cl)c2)n1`, the activity change was -99.2% (active). Consider `Cc1nn(-c2ccccn2)c2c1C(c1ccncc1)C1=C(CC(C)(C)CC1=O)N2` (configuration not stated), for which the activity change was -7.64%. The figure for `CCC(=O)N1CCCC1(C)C(=O)Nc1ccc2c(c1)CCN2C(C)=O` (configuration not stated) is -2.74%. For the molecule `CCNc1c(NS(=O)(=O)c2ccc(C3CCCCC3)cc2)c(=O)oc2ccccc12`, the activity change is 29.7%.

Consider `Cc1sc2nc(-c3ccccc3F)oc(=O)c2c1C`, for which the activity change is 43.9%. `O=C(Nc1ccccc1Cl)/C(Cl)=C(\Cl)S(=O)c1ccccc1` (configuration not stated): the activity change is -103% (active). As to `COc1cc(C(=S)NC2CCCCC2)ccc1O`, the activity change was 5.59%. In the case of `CSc1ccccc1-c1nnc(-c2ccc(Cl)cc2)o1` it was -6.95%; in that of `Cc1ccc(S(=O)(=O)N2CCOCC2)cc1NC(=O)CSc1nnc(N)s1`, 18.9%. For the molecule `O=C(COC(=O)c1ccc(S(=O)(=O)N2CCCCCC2)cc1)Nc1ccccc1C(F)(F)F`, the activity change was 23%.

Turning to `CCOC(=O)/C(=N\Nc1ccccc1[N+](=O)[O-])c1csc(Nc2ccccc2)n1`, the activity change is 1.73%.

`CC(C)CNC(=O)C1(C)CCCN1C(=O)CSc1ccccc1` (configuration not stated): the activity change was 24.3%.

As to `NC(CSC12CC3CC(CC(C3)C1)C2)C(=O)O` (configuration not stated), the activity change is 23.7%.

For the molecule `O=C(CCN1CCc2ccccc2C(O)(c2ccccc2)C1)c1ccc2c(c1)OCCO2` (configuration not stated), the activity change is -101% (active). The figure for `COc1ccc(Cn2c(=O)oc3ccccc32)cc1` is -4.96%; for `Fc1cnc(N2CCOCC2)nc1NCc1ccccc1` it is 38.4%.

Consider `CCCCOc1ccc(Cl)cc1CSc1nncn1N`, for which the activity change is -10.2%.

Take `Cc1cc(C)cc(N(CC(=O)NC2CCCC2)C(=O)CCC(=O)Nc2cc(C)on2)c1`: the activity change was 23.6%. Regarding `COc1ccc(N)cc1NC(=O)CN1CCOCC1`, the activity change is 3.53%. In the case of `O=C(N[C@H]1C/C=C\C(c2cccc(F)c2)N(Cc2ccccc2)C(=O)C1)OCC1c2ccccc2-c2ccccc21` (some centres not stated) it was -10%; in that of `CCc1ccc(OCC2c3cc(OC)c(OC)cc3CCN2C(C)=O)cc1` (configuration not stated), -10.3%; in that of `N#Cc1cc([N+](=O)[O-])ccc1NCC1CCCO1` (configuration not stated), 16.2%.

Regarding `CC(=O)Nc1cc(-c2ccc(N3CCN(C)CC3)cc2)cn2c(-c3cccc(C(=O)N(C)C)c3)cnc12`, the activity change was -6.52%. For `CCN(C(=O)CSc1ncnc2c1cnn2-c1ccccc1)C1CCS(=O)(=O)C1` (configuration not stated), the activity change is -60.6% (active). For the molecule `COc1cccc(NC(=O)CN(C)C(=O)CSCc2nc3scc(-c4cccs4)c3c(=O)[nH]2)c1`, the activity change was -57.4% (active). The figure for `CC(C)C[C@H](NC(=O)Nc1cccc(C(F)(F)F)c1)C(=O)O` is 34.5%; for `COC(=O)C[C@H]1C[C@@H]2c3cc(N(C)C)ccc3O[C@@H]2[C@H](CO)O1` it is 13.8%; for `Cc1noc(C)c1S(=O)(=O)N(C)C[C@H]1OCCCC[C@@H](C)Oc2ccc(NC(=O)CCCN(C)C)cc2C(=O)N([C@H](C)CO)C[C@@H]1C` it is 19.6%. For `Cc1ccc(-n2cnc3ncnc(-c4ccccc4)c32)cc1`, the activity change is -9.14%. In the case of `Cc1nc(C(F)(F)F)ccc1C(=O)N1CCC1(C)C(=O)NS(=O)(=O)c1ccccc1Cl` (configuration not stated) it was 27.9%; in that of `O=C(Nc1ccc(C(=O)O)cc1)/C(=C/c1ccc([N+](=O)[O-])cc1)NC(=O)c1ccccc1`, -62.1% (active); in that of `COC(=O)c1cc(S(=O)(=O)NC2CCN(Cc3ccccc3)CC2)cn1C`, -1.73%. In the case of `CCc1ccc(NC(=O)Nc2ccncc2)cc1`, the activity change was -73.4% (active). On to `Cc1ccc(SC(CC(=O)c2ccc(C(C)(C)C)cc2)C(=O)O)cc1` (configuration not stated), for which the activity change was -93.8% (active). The figure for `O=c1oc2c(CN3CCCCC3)c(O)ccc2c2c1CCCCC2` is 11%; for `C#CCNC(=O)C[C@@H]1C[C@@]2(C(=O)OCC)CCCC=C2N(Cc2ccco2)C1=O` it is 43.1%; for `COC(=O)c1sc(-c2ccc(C(C)(C)C)cc2)cc1NC(=O)/C=C/C(=O)O` it is -98.5% (active).

As to `CCCCNc1nc2c(c(=O)n(C)c(=O)n2C)n1Cc1cccc(OC)c1`, the activity change is -59.5% (active). In the case of `CCOC(=O)N1CCN(C(=O)CNC(=O)Cc2ccc(Cl)cc2)CC1` it was -0.466%; in that of `CC(=O)NC(Cc1c[nH]c2ccccc12)C(=O)O` (configuration not stated), 35%.

As to `S=c1[nH]nc(/C=C/c2ccccc2)o1`, the activity change is -8.62%. The figure for `O=C(/C=C/c1ccccc1)c1ccccc1O` is -85.5% (active); for `C=CCOc1c(Br)cc(/C=N\n2nnnc2N)cc1OC` it is 0%. In the case of `CNC(=O)c1ccsc1NC(=O)c1ccc(S(=O)(=O)N2CCc3ccccc32)cc1` it was -11.5%; in that of `Cc1nc2c(OCc3ccc(Cl)cc3)cccn2c1N(C)Cc1cccs1`, -66.3% (active). The figure for `CC1(C(=O)NCc2ccco2)Cc2c(-c3ccc4c(c3)OCO4)ccnc2O1` (configuration not stated) is 7.16%; for `CC1CCCN(CCOCCOc2ccccc2-c2ccccc2)C1` (configuration not stated) it is -6.75%. On to `CN(C)C1CN(Cc2cn(Cc3ccccc3)nn2)S(=O)(=O)C1` (configuration not stated), for which the activity change was -13.3%. The figure for `CC(C)CC1C(=O)N(Cc2cn(Cc3ccco3)nn2)CCS(=O)(=O)N1Cc1ccc(-c2ccc(Cl)c(Cl)c2)cc1` (configuration not stated) is -82.3% (active). In the case of `COc1ccc(C2Nc3ccccc3C(=O)N2Cc2ccccc2)cc1Cn1nnc2ccccc21` (configuration not stated) it was -62.4% (active); in that of `O=C(C[C@H]1C[C@H]2c3cc(NS(=O)(=O)c4ccc(F)cc4)ccc3O[C@H]2[C@H](CO)O1)NCc1cc(F)ccc1F`, 9.17%; in that of `COc1ccc(CCOC2OC(CO)C(OC(=O)/C=C/c3ccc(O)c(OC)c3)C(O[C@H]3O[C@@H](C)[C@H](O)[C@@H](O)[C@H]3O)C2O)cc1O` (some centres not stated), 12.4%. In the case of `O=C(/C=C/c1c(F)cccc1Cl)Nc1nn[nH]n1` it was 19.3%; in that of `CC(=O)N1CCc2cc(Br)cc(S(=O)(=O)CCC(=O)Nc3c(C)n(C)n(-c4ccccc4)c3=O)c21`, 4.54%. For the molecule `O=C(Nc1ccccc1F)c1cc(S(=O)(=O)N2CCCCC2)cs1`, the activity change was 6.67%. On to `N#Cc1ccc(OCc2nnc(-c3ccc([N+](=O)[O-])cc3)o2)cc1`, for which the activity change is -1.57%. Take `NC(=O)C1CCN(C(=O)CC2C(=O)NCCN2Cc2cccc(Oc3ccccc3)c2)CC1` (configuration not stated): the activity change is -6.56%.

Take `N#Cc1c(N)nc2c3c(sc(=N)c2c1N)NC(=O)CC3c1ccccc1Cl` (configuration not stated): the activity change was 36.3%. Take `Nc1ncnc2c1ncn2[C@@H]1O[C@H](C(=O)NCC(F)(F)F)[C@@H](O)[C@H]1O`: the activity change is -18.1%. In the case of `CC1CCCC(C)N1C(=O)COC(=O)c1ccccc1C(=O)c1ccccc1` (configuration not stated), the activity change was -9.64%. In the case of `Clc1ccc2nc(CSc3ccccc3)cn2c1` it was -87.1% (active). In the case of `CN(C)S(=O)(=O)c1cccc(NC(=O)Cc2ccsc2)c1`, the activity change is 19.3%. The figure for `CCOc1ccc2nc(N3CCCN(C(=O)Nc4ccccc4C)CC3)c(C#N)cc2c1` is -14.3%; for `COCCNC(=O)C(c1ccc(C)o1)N(Cc1cccs1)C(=O)c1snc(C(N)=O)c1N` (configuration not stated) it is 18.9%; for `Cc1ccccc1Cn1c(C)c(C(=O)NCc2cccc(C(F)(F)F)c2)sc1=O` it is -29.1%. The figure for `CN(C)c1nnnn1-c1ccc(Cl)cc1` is 13.4%; for `CN(C(=O)c1cccc(NC(=O)Cc2ccc(NC(=O)C3CCCN(C(=O)C4CC4)C3)cc2)c1)C1CC1` (configuration not stated) it is 54.5%. The figure for `N#Cc1cccc(NC(=O)c2cc(C3CCCCN3C(=O)CCc3ccccc3)on2)c1` (configuration not stated) is -18%; for `COc1ccccc1-n1c(SCC(=O)Nc2ccc(Cl)cc2)nc(O)c(Cc2ccccc2)c1=O` it is 0%. Consider `C[C@@H]1C[C@@H]2O[C@H]2/C=C\C=C\C(=O)Cc2c(Cl)c(O)cc(O)c2C(=O)O1`, for which the activity change is -108% (active). With `CC(=O)Nc1ccc2nc(NC(=O)CS(=O)(=O)c3ccc(F)cc3)sc2c1`, the activity change is 2.42%. As for `COC(=O)c1ccc2nc(-c3cccc(Br)c3)c(Cc3ccc(OC)cc3C)n2c1`, the activity change was 2.21%. In the case of `Cc1ccc(S(=O)(=O)N2CCN(C(=O)c3ccc(-n4cncn4)c([N+](=O)[O-])c3)CC2)cc1` it was -5.16%.

Turning to `C[C@@H]1CN([C@H](C)CO)C(=O)CCCn2cc(nn2)CO[C@H]1CN(C)S(C)(=O)=O`, the activity change was -20.6%. `O=C(COc1ccc(Cl)cc1)N1CCN(c2cccc(C(F)(F)F)c2)CC1`: the activity change was -4.57%.

As for `O=S(=O)(c1ccccc1)c1nc(-c2ccccc2)oc1NCCCN1CCOCC1`, the activity change result was “inactive”. `O=C(NCCN1CCN(C(=O)c2cccc([N+](=O)[O-])c2)CC1)C(=O)NCc1ccc(Cl)cc1`: the activity change was -11.8%. With `Cn1cc(CCC(=O)NCc2ccc3c(c2)OCO3)c2ccccc21`, the activity change was 0%. In the case of `CC(C)=C1SC(N2CCN(c3cccc(C)c3)CC2)=NC1=O` it was -56.9% (active). In the case of `CC(C)(C)S(=O)N1Cc2cc(C(=O)NCCCN3CCOCC3)nc(-c3cccc(-c4cc5ccccc5o4)c3)c2[C@H]1CCO` (some centres not stated), the activity change is -27.7%.

For `CNS(=O)(=O)c1cccc(C(=O)OCC(=O)N2c3ccccc3NC(=O)C2(C)C)c1`, the activity change is 11.2%.

Consider `CCOc1ccc(CCN2C(=O)C(=O)N([C@@H](Cc3ccc(O)cc3)CN3CCC[C@H]3CN3C(=O)C(=O)NC[C@@H]3CC(C)C)C[C@@H]2Cc2ccccc2)cc1`, for which the activity change is 13.9%.

`Cn1cc([N+](=O)[O-])c(C(=O)Nc2ccc3c(c2)OCCO3)n1`: the activity change is -66.8% (active). As for `O=C(c1cccs1)C1C(c2ccc(Br)cc2)NC(=S)NC1(O)C(F)(F)F` (configuration not stated), the activity change is -6.17%. In the case of `C/C(=N\OCC(=O)O)c1ccc(Cl)cc1` it was 0%. Turning to `O=C(NN=Cc1ccc([N+](=O)[O-])cc1)C1CC1`, the activity change is -3.03%. For the molecule `CC(=O)NCCNC(=O)c1cc(-c2cccc3ccccc23)nc2ccccc12`, the activity change was 0.0656%. In the case of `CCc1noc(C)c1C(=O)NNC(=O)c1ccc(F)cc1`, the activity change is 10.8%. On to `Cc1ccc(C=O)c([B-](F)(F)F)c1`, for which the activity change is 5.57%. Consider `COc1ccc(Nc2cc(=O)oc3ccccc23)cc1`, for which the activity change is 34.3%.

As for `COc1cccc(CN(C)C(=O)CC[C@H]2O[C@@H](n3cnc4c(NC(=O)c5ccccc5)ncnc43)[C@H](O)[C@@H]2O)c1`, the activity change is -16.9%. Consider `Cn1nc(C(F)(F)F)c(C(=O)Nc2cccc(C(F)(F)F)c2)c1SCc1ccc(Cl)cc1`, for which the activity change was -81.8% (active).
